# KB-V1 cytotox: qHTS assay for MDR1-selective chemotherapeutics: Primary screen using the drug-selected MDR subline cells KB-V1. KB-V1 MDR cells viability, CellTiter-Glo, 72 h. Potency, µM (top dose mostly 46.1 µM), most hits filed as cytotoxic. 400,000 tested, 3.4% active. AID 1347076, 2019; further: nearly all actives have a fitted effect of over 60% in size
#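 Following 72 h at 37 degrees C with compound, KB-V1 cell viability was read by CellTiter-Glo luminescence, medium being phenol-red-free DMEM plus 10% FBS; concentration-response parameters came from normalized, curve-fitted qHTS data.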
# HT1080 IDH1KD tx: qHTS for induction of synthetic lethality in tumor cells producing 2HG: qHTS for the HT-1080-IDH1KD cell line | HT-1080 IDH1 knockdown viability, ATP luminescence, 48 h | Potency, µM (doses to about 46.1 µM), most hits filed as cytotoxic | 360,000 tested, 2% active
#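 Assay cells: HT-1080 with IDH1 knockdown, 750 per well, RPMI/5% FBS. Exposure: 48 h at 37 °C following 2 h pre-incubation. Read: CellTiter-Glo luminescence; fitted concentration-response, curve class assigned.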
# HT1080-NT tox: qHTS for induction of synthetic lethality in tumor cells producing 2HG: qHTS for the HT-1080-NT fibrosarcoma cell line | 360,000 tested, 1.6% active | AID 686970, 2013 | Potency, µM (top dose mostly 46.1 µM), most hits filed as cytotoxic | HT-1080-NT fibrosarcoma viability, CellTiter-Glo ATP luminescence, 48 h;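 further: NT is the 2HG producing partner of a matched IDH1 knockdown line; nearly all actives have a fitted effect of over 55% in size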
#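 Fibrosarcoma NT cells, 750 per well in 5% FBS RPMI, were exposed to compound for 48 hours. Viability: CellTiter-Glo luminescence.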
# DT40 TDP1 CPT: qHTS for Inhibitors of human tyrosyl-DNA phosphodiesterase 1 (TDP1): qHTS in cells in presence of CPT; Potency, µM (titrated, usually from 46.2 µM), hits mostly inhibitors; AID 686979, 2013; chicken DT40 Tdp1-/-;hTDP1 cells + 20 nM CPT, ATP luminescence, 48 h; 420,000 tested, 12% active; further: nearly all actives have a fitted effect of over 55% in size
#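 Chicken DT40 Tdp1-/- cells complemented with human TDP1, 400 cells/well, exposed to compounds plus 20 nM camptothecin for at least 48 h at 37 C; viability read as ATP content by CellTiter-Glo luminescence.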
# KB-3-1 cytotox: qHTS assay for MDR1-selective chemotherapeutics: Primary screen using the parental adenocarcinoma cell KB-3-1. KB-3-1 viability, CellTiter-Glo ATP luminescence, 72 h. 400,000 tested, 1.4% active. Potency, µM (top dose mostly 46.1 µM), hits mostly cytotoxic; further: nearly all actives have a fitted effect of over 60% in size
#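 Viability of parental KB-3-1 cells, measured by CellTiter-Glo luminescence, followed a 72 h incubation at 37 °C with pinned compounds in phenol-red-free DMEM containing 10% FBS.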
# DT40 TDP1 no CPT: qHTS for Inhibitors of human tyrosyl-DNA phosphodiesterase 1 (TDP1): qHTS in cells in absence of CPT; DT40 Tdp1-/- hTDP1 cells, no CPT, ATP luminescence, 48 h; 420,000 tested, 15% active; Potency, µM (series often up to 46.2 µM), usual class: inhibitors; further: nearly all actives have a fitted effect of over 55% in size
#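 No-CPT arm: Tdp1-/-;hTDP1 DT40 cells (400/well) plus compounds, incubated ≥48 hr at 37 °C. Readout CellTiter-Glo luminescence.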
# Hits are given with their value; – = inactive; ? = inconclusive; · = no result given. Hits are enriched below; roughly 19% of the tested compounds scored in any of these assays. The call rests on the fitted dose curve; in most records, active means well fitted curve in the direction sought with a large enough effect; inconclusive means small, poorly fitted or top-dose-only effect, or another doubt; inactive means no such curve, though single readings can be large; an effect the other way counts as inactive or inconclusive.
SMILES,KB-V1 cytotox,HT1080 IDH1KD tx,HT1080-NT tox,DT40 TDP1 CPT,KB-3-1 cytotox,DT40 TDP1 no CPT
COc1ccc(-c2nn(C)c3sc(C(=O)N4CCN(c5ccccc5F)CC4)cc23)cc1OC,–,·,·,?,–,?
O=S(=O)(c1cccc(C(F)(F)F)c1)N1CCC(c2nc3ccccc3[nH]2)CC1,–,–,–,?,–,23.1µM
CCCc1nccn1S(=O)(=O)c1cc(OC)ccc1OC,–,–,–,–,–,–
O=C1N[C@H](Cc2ccccc2)COC(=O)[C@@H](Cc2ccc(F)cc2)CC/C=C/C[C@H]1CC(=O)N(CCO)Cc1ccccc1,–,–,?,18.4µM,?,?
Cc1ccc(-c2cn3c(n2)sc2cc(C(=O)NC4CCCCC4)ccc23)cc1,·,·,·,4.1µM,·,4.6µM
Cn1c(SCCOc2ccccc2Cl)nnc1-c1cccs1,18µM,–,–,?,–,–
COc1cccc(NC(=O)CCc2c(C)nc3c4cccnc4nn3c2C)c1,–,·,·,?,–,18µM
CC(C)(C)C(=O)Nc1ccc(-c2cn3ccsc3n2)cc1,–,–,–,14µM,–,?
CC(C)Cn1c(SCC(=O)Nc2cc(Cl)c(Cl)cc2Cl)nc(O)cc1=O,–,–,–,–,–,–
C/C(=N\NC(=O)c1c(C)nc2ccccn12)c1ccc(C(C)(C)C)cc1,?,–,–,18µM,–,12µM
CCCNc1nc2ccccc2c(=O)[nH]1,–,–,–,12µM,–,21µM
Cn1cccc1/C=N\NC(=O)c1cncc(Br)c1,–,–,–,–,–,–
Cc1oc(-c2ccccc2F)nc1CN1CCC(C(=O)NCCc2ccccc2)CC1,–,·,·,?,–,?
COc1ccc(Cl)cc1NC(=O)Cn1c(=O)oc2ccccc21,–,–,–,–,–,?
COc1ccc(NC(=O)N(CCC(C)C)C(C)c2ccccn2)c(OC)c1 (configuration not stated),–,–,–,23µM,–,?
Cc1ccc(Cc2c(-c3ccco3)nc3ccc(C)cn23)cc1,–,–,–,16.4µM,–,13µM
CCOc1ccc(-c2cc(C(=O)N3CCN(C)CC3)c3ccccc3n2)cc1,–,–,–,?,–,?
COc1cccc(-c2cc(C(=O)Nc3cccnc3)c3ccccc3n2)c1,?,–,–,?,–,?
C=CCn1c(C)nnc1SCC(=O)Nc1oc(C)c2c(C)n[nH]c(=O)c12,–,–,–,–,–,–
Clc1ccc[n+](CCCCC[n+]2cccc(Cl)c2)c1,–,·,·,?,–,?
Cn1c(=O)[nH]c(=O)c2c1nc(SCC(=O)O)n2Cc1ccccc1,–,–,–,–,–,–
CCOC(=O)C1=CCC(c2ccccc2)N(S(=O)(=O)c2ccc(C)cc2)[C@H]1CC (some centres not stated),?,–,–,20.6µM,?,16.4µM
COc1cc(CNC[C@H]2O[C@@H](n3cnc(C(N)=O)n3)[C@H](O)[C@@H]2O)ccc1OCc1cccc(Cl)c1,–,–,–,–,–,–
O=P1(O)Cc2ccccc2-c2ccccc21,–,–,–,–,–,–
O=C(NCCCn1ccnc1)/C(=C\c1ccc(Br)cc1)NC(=O)c1ccccc1F,·,–,–,–,·,–
SMILES,KB-V1 cytotox,HT1080 IDH1KD tx,HT1080-NT tox,DT40 TDP1 CPT,KB-3-1 cytotox,DT40 TDP1 no CPT
Cn1c(N)c(C(=O)CSc2ccc3c(c2)OCCO3)c(=O)n(C)c1=O,–,–,–,18µM,–,18µM
Cc1ccc(C(=O)N/C(=C\c2cccs2)C(=O)NC2CCCCC2)cc1,18µM,–,–,?,–,–
CCN(CC)C(=O)c1[nH]cnc1C(=O)Nc1ccccc1,–,–,–,–,–,–
O=C(Nc1cc(Br)ccc1O)c1cnn2c(C(F)F)cc(C3CC3)nc12,–,–,–,–,–,16µM
Cc1cc(C)cc(NC(=O)C(C)N2Cc3ccccc3C2=O)c1 (configuration not stated),–,·,·,–,–,–
O=C(Nc1ccnn1C1CCN(Cc2cc(Cl)ccc2O)CC1)C1CC1,–,–,–,?,–,–
Cc1ccc2nc(Cl)c(CN(Cc3cccs3)C(=O)C3CC3)cc2c1,–,–,–,?,–,–
CN(C)c1ccc(NC(=O)CSc2nnc(-c3ccco3)c(-c3ccco3)n2)cc1,–,–,–,?,–,16µM
CCCNC1=C(N(C(C)=O)c2cccc(F)c2)C(=O)c2ccccc2C1=O,?,4.61µM,8.2µM,2.59µM,1.3µM,2.06µM
COc1ccccc1-c1cnc(C(O)c2ccc(C)cc2)[nH]1 (configuration not stated),–,–,–,–,–,18µM
COCOc1ccc(-c2ncc(OC)nc2NC(=O)c2cc(C)oc2C)cc1,–,–,–,?,–,–
Cc1ccc(C(=O)C(C)Sc2nnc(N)s2)cc1 (configuration not stated),–,–,–,–,–,–
CCCN(C)C1CN(Cc2cn(Cc3cccc(C(F)(F)F)c3)nn2)S(=O)(=O)C1 (configuration not stated),?,–,–,–,–,–
CCOC(=O)/C=C1/N(C)c2ccccc2C1(C)C,–,–,–,–,–,–
COc1ccc(N=C2CCS(=O)(=O)c3sccc32)cc1,–,?,–,9.2µM,–,?
CCOC(=O)C(=Cc1ccc(-n2ccnc2)cc1)C(=O)OCC,?,5.8µM,10.3µM,23.1µM,20.6µM,20.6µM
O=C(NCCCN1CCOCC1)c1ccc2c(c1)N(Cc1cccc(Cl)c1)C(=O)CS2,–,–,–,?,–,16µM
COc1ccc(C(=O)Nc2cc(C)on2)cc1[N+](=O)[O-],–,–,–,–,–,–
O=C(CCl)Nc1ccc(N2CCCCCC2)cc1,–,18.4µM,23.1µM,5.17µM,?,8.2µM
COc1ccc(C2CC(c3ccccc3O)=NN2c2ccccc2)cc1 (configuration not stated),–,–,–,–,–,–

# Bioassay records deposited in PubChem BioAssay by National Center for Advancing Translational Sciences (NCATS).
